Max dye-equivalent concentration data for 38 compounds are collected here from PubChem BioAssay AID590 (National Center for Advancing Translational Sciences (NCATS), 2007).

Where “and” joins values, the source holds several entries; their conditions need not be identical. Identical values can stand only once. Out of some 59,000 compounds screened, about 6,500 (11%) were called active. Another 15% or so got no clear call; they are omitted. This is one part of a sample in which actives are shown more often than they occur. Rule as the data show it: active = max dye-equivalent concentration above about 10 nM; inconclusive = mostly about 1.1 nM to 9.6 nM; inactive = weaker than that.

This assay can be described thus: qHTS Assay for Spectroscopic Profiling in A350 Spectral Region. Conditions: Compound autofluorescence, 340/450 nm, Alexa 350 dye-equivalents; hits give high values.
For the compound `COc1ccc(OC)c(NC(=O)CCN2CCC(C)CC2)c1`, the max dye-equivalent concentration result was “inactive”.

`O=C(NCc1ccccn1)Nc1ccc(F)cc1`: the max dye-equivalent concentration result was “inactive”.

`CCC(c1nnnn1C1CCCC1)N1CCN(C(=O)c2ccco2)CC1` (stereo not drawn): the max dye-equivalent concentration result was “inactive”.

Take `Cc1ccc(S(=O)(=O)NCc2cn3ccsc3n2)c(C)c1`: the max dye-equivalent concentration entry was “inactive”.

In the case of `Cc1cccc2cc(CN(Cc3ccc4c(c3)OCO4)Cc3nnnn3C3CCCC3)c(=O)[nH]c12`, the max dye-equivalent concentration entry is “inactive”.

On to `CCn1c(SCC(=O)Nc2ccc3c(c2)OCCO3)nc2c(c1=O)SC(C)C2` (stereo not drawn), for which the max dye-equivalent concentration entry is “inactive”.

On to `CCOc1nc(OCC)nc(-n2cc(-c3ccccc3)nn2)n1`, for which the max dye-equivalent concentration entry was “inactive”.

With `COc1ccc(-n2ncc3c(N4CCCc5ccccc54)ncnc32)cc1`, the max dye-equivalent concentration is 2.5e-08 M (active).

With `COc1ccc(N2C(=O)CC(N3CCC(C(N)=O)CC3)C2=O)cc1` (stereo not drawn), the max dye-equivalent concentration entry is “inactive”.

Turning to `COc1ccccc1CNc1ccnc(-c2c(C)noc2C)n1`, the max dye-equivalent concentration entry was “inactive”.

Consider `COc1ccccc1Nc1nc(N)nc(CN(C)C2CCCCC2)n1`, for which the max dye-equivalent concentration result was “inactive”.

As to `COc1c(C)c2c(c(O)c1C/C=C(\C)CCC(=O)O)C(=O)OC2`, the max dye-equivalent concentration is 6e-08 M (active) and 1.6e-08 M (active).

For the compound `Cc1cccc(-n2ncc3c(N4CCc5ccccc54)ncnc32)c1`, the max dye-equivalent concentration is 1.5e-08 M (active).

As to `CCOc1ccccc1C(=O)NCc1ccco1`, the max dye-equivalent concentration entry is “inactive”.

As to `CCCCC(CCC(=O)Nc1ccc(C(=O)OCC)cc1)C(=O)O` (stereo not drawn), the max dye-equivalent concentration result is “inactive”.

As for `Cc1onc(-c2ccccc2Cl)c1C(=O)NCCn1ccc2ccccc21`, the max dye-equivalent concentration entry was “inactive”.

For `Cc1ccc(C)n1C(Cc1ccccc1)C(=O)O` (stereo not drawn), the max dye-equivalent concentration was 1.3e-08 M (active).

`O=c1c(F)cn(C2CCCO2)c(=O)n1Cc1ccccc1Cl` (stereo not drawn): the max dye-equivalent concentration entry is “inactive”.

As to `CN1CCN(CC(=O)C23CC4CC(CC(C4)C2)C3)CC1`, the max dye-equivalent concentration result was “inactive”.

In the case of `COc1cc([C@H]2c3cc4c(cc3[C@@H](O[C@@H]3O[C@H]5CO[C@@H](C)O[C@]5(O)C[C@H]3O)[C@@H]3COC(=O)[C@H]23)OCO4)cc(OC)c1O`, the max dye-equivalent concentration result was “inactive”.

For the compound `O=C1c2oc3ccc(Br)cc3c(=O)c2C(c2cccc(F)c2)N1CCO` (stereo not drawn), the max dye-equivalent concentration result was “inactive”.

Consider `CCc1ccc(NC(=O)CSc2nc3ccccc3c(=O)n2CCN2CCOCC2)cc1`, for which the max dye-equivalent concentration entry is “inactive”.

Turning to `CC(=O)c1cccc(NC(=O)N2CCCC2C(=O)NCCC(C)C)c1` (stereo not drawn), the max dye-equivalent concentration entry is “inactive”.

For the compound `CC(C(=O)N1CCOCC1)N1c2cccc3cccc(c23)S1(=O)=O` (stereo not drawn), the max dye-equivalent concentration was 8e-08 M (active).

In the case of `O=C(O)CCCc1ccccc1`, the max dye-equivalent concentration result is “inactive”.

Take `Cc1cc(NC(=O)c2cc(-c3cccs3)on2)nn1Cc1ccc(Cl)cc1`: the max dye-equivalent concentration result is “inactive”.

Turning to `CCSc1nc2c(c(=O)[nH]1)C(c1cccnc1)C(C(=O)OC(C)C)=C(C)N2` (stereo not drawn), the max dye-equivalent concentration was 1.2e-08 M (active).

Regarding `CCN(Cc1ccncc1)C(=O)[C@@H](CO)c1ccccc1`, the max dye-equivalent concentration result is “inactive”.

In the case of `COc1ccc(C2C(C(=O)Nc3ccccc3OC)=C(C)Nc3nnnn32)c(OC)c1` (stereo not drawn), the max dye-equivalent concentration result was “inactive”.

In the case of `Cn1c(CCN2CCCCCC2)nc2cc(NC(=O)Nc3ccccc3)ccc21`, the max dye-equivalent concentration entry is “inactive”.

Regarding `O=C(C1CCCO1)N(Cc1ccccc1)c1ccccc1` (stereo not drawn), the max dye-equivalent concentration entry is “inactive”.

Turning to `O=C(CN1C(=O)CCS(=O)(=O)c2ccccc21)NCc1ccc(F)cc1`, the max dye-equivalent concentration result was “inactive”.

Consider `CN(Cc1ccco1)c1cc(-c2ccccc2C(F)(F)F)ncn1`, for which the max dye-equivalent concentration result was “inactive”.

Take `COC(=O)c1cc(Cl)c(NC(=O)c2ccco2)cc1OC`: the max dye-equivalent concentration result was “inactive”.

On to `CC1CCCC(NC(=O)CN2CCN(Cc3ccc(Cl)cc3)C2=O)C1C` (stereo not drawn), for which the max dye-equivalent concentration result is “inactive”.

With `Cn1nc(-c2ccc(N3CCOCC3)c(NC(=O)c3ccccc3)c2)c2ccccc2c1=O`, the max dye-equivalent concentration result was “inactive”.

`Cc1ccc2c(c1)sc1ncc(NC(=O)c3ccccc3)c(=O)n12`: the max dye-equivalent concentration was 6.5e-08 M (active).

As for `c1ccc(-n2nnnc2N2CCOCC2)cc1`, the max dye-equivalent concentration entry was “inactive”.
